The values that follow come from PubChem BioAssay (Tox21).

Results filed as inconclusive are left out. A number with no mark means an inactive call. The source made the active and inactive calls. Unless noted, calls follow the shape of the dose curve; as a rule, active = well fitted curve in the direction sought with a large enough effect in the repeat runs; inconclusive = weak or mixed curves; inactive = no such curve, though single readings can be large; an effect the other way counts as inactive or inconclusive.

A short description of assay [1]: qHTS assay to identify aromatase inhibitors - cell viability counter screen (AID 743084).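 Also: cells stimulated with testosterone during compound exposure; nearly all actives have a fitted effect of over 55% in size.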 On the technique in general: qHTS replaces the single test concentration by a dilution series.
For assay [2], the target named is Aryl hydrocarbon receptor (Homo sapiens) (UniProt P35869). In words: qHTS assay to identify small molecule that activate the aryl hydrocarbon receptor (AhR) signaling pathway (AID 743085).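 Also: HG2L7.5c1 human HepG2 liver cells with stably integrated DRE-driven firefly reporter; series mostly up to about 70 µM; nearly all actives have a fitted effect of over 15% in size.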 Put shortly: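 HepG2 cells stably carrying a 20-DRE firefly luciferase reporter (HG2L7.5c1) treated with compound for 24 hr at 37C. Luciferase read by ONE-Glo luminescence, with CellTiter-Fluor viability read first.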

The nature of assay [3]: qHTS assay to identify small molecule that activate the aryl hydrocarbon receptor (AhR) signaling pathway - cell viability counter screen (AID 743086). Also: series mostly up to about 70 µM; nearly all actives have a fitted effect of over 45% in size. The essentials: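 HepG2-AhR-luc (HG2L7.5c1) cells, 4000/well, were preincubated 5 h at 37C, exposed to compound in qHTS format for 24 hr at 37C, then given CellTiter-Fluor for 30 min; viability was read as fluorescence in the reporter wells.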

The target of assay [4] is Peroxisome proliferator-activated receptor gamma (Homo sapiens) (UniProt P37231). Description: qHTS assay to identify small molecule agonists of the peroxisome proliferator-activated receptor gamma (PPARg) signaling pathway (AID 743094; active = well fitted activation curve with a large enough effect in the signal ratio in the repeat runs, not every such curve was filed as active; the % refers to the signal ratio). The essentials: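 Stably transfected HEK293H cells (GeneBLAzer PPARg UAS-bla) were incubated with test substances for 17 h at 37C after a 5 h pre-incubation; beta-lactamase activity was then detected by FRET substrate fluorescence.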

Assay [5] shares this target. Description: qHTS assay to identify small molecule antagonists of the peroxisome proliferator-activated receptor gamma (PPARg) signaling pathway (AID 743191; calls by dose curve; also: series mostly up to about 63 µM; nearly all actives have a fitted effect of over 30% in size). The essentials:
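GeneBLAzer PPARg UAS-bla HEK293H cells carrying a UAS-driven beta-lactamase reporter were plated at 3000 cells/well, preincubated 5 h at 37C, then given compound for 17 h at 37C; LiveBLAzer B/G FRET substrate was read after 1 h at room temperature.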

Assay [6] can be described thus: qHTS assay to identify small molecule antagonists of the peroxisome proliferator-activated receptor gamma (PPARg) signaling pathway - cell viability counter screen (AID 743194). Also: nearly all actives have a fitted effect of over 55% in size. The essentials:
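PPARg-UAS-bla HEK293H cells were plated, rested 5 h at 37 C, then treated with compounds plus rosiglitazone (50 nM final) for 17 h at 37 C; viability was then read by CellTiter-Glo luminescence after 30 min at room temperature.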

Assay [7] in a line: qHTS assay for small molecule agonists of the antioxidant response element (ARE) signaling pathway - cell viability counter screen (AID 743203; calls by dose curve; also: nearly all actives have a fitted effect of over 55% in size). Put shortly: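 Cells (ARE-bla HepG2, 2,000/well) receive DMSO-dissolved compounds after a 5 hrs rest. Plates incubate 16 hrs at 37C/5% CO2. CellTiter-Glo luminescence is then recorded after 30 min at room temperature.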
A short description of assay [8]: qHTS assay for small molecule activators of the heat shock response signaling pathway - cell viability counter screen (AID 743209). Also: nearly all actives have a fitted effect of over 50% in size. Put shortly:
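Quantitative HTS format, Tox21 10K library. HeLa cells carrying an HSE-driven beta-lactamase reporter were treated 5 h at 37 C, then assessed for viability by CellTiter-Glo luminescence.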

Assay [9] is described as follows: qHTS assay for small molecule activators of the heat shock response signaling pathway (AID 743210; active = well fitted activation curve with a large enough effect in the signal ratio in the repeat runs, with a control signal flat, not every such curve was filed as active; the % refers to the signal ratio; also: series mostly up to about 63 µM). Put shortly: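 HSE-bla HeLa cells (beta-lactamase reporter under heat shock response elements) were exposed to compounds for 5 h at 37 C, then loaded with LiveBLAzer B/G FRET substrate for 2.5 h at room temperature before fluorescence reading.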
The target of assay [10] is Peroxisome proliferator-activated receptor delta (Homo sapiens) (UniProt Q03181). Description: qHTS assay to identify small molecule agonists of the peroxisome proliferator-activated receptor delta (PPARd) signaling pathway (AID 743212; calls by dose curve). Put shortly: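 GeneBLAzer PPARd UAS-bla HEK293H cells (beta-lactamase reporter under UAS control), plated and rested 5 h at 37 C, then exposed to compounds in DMSO at 37 C; LiveBLAzer B/G FRET substrate added, 2 h room temperature, fluorescence read.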

Assay [11] can be described thus: qHTS assay to identify small molecule antagonists of the peroxisome proliferator-activated receptor delta (PPARd) signaling pathway - cell viability counter screen (AID 743213). Also: nearly all actives have a fitted effect of over 50% in size. Also: potency is read from the fitted curve at half-maximal effect. Put shortly:
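In this counter screen, HEK293H cells carrying a UAS-beta-lactamase reporter are co-treated with test compounds and 300 nM L165041 (final) for 17 h at 37 C; cell viability is quantified by CellTiter-Glo luminescence.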

The target of assay [12] is Peroxisome proliferator-activated receptor delta (Homo sapiens) (UniProt Q03181). Description: qHTS assay to identify small molecule antagonists of the peroxisome proliferator-activated receptor delta (PPARd) signaling pathway (AID 743215; active = well fitted inhibition curve with a large enough effect in the signal ratio in the repeat runs, not every such curve was filed as active; the % refers to the signal ratio;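 also: cells stimulated with agonist L165041 at 300 nM final during compound exposure; series mostly up to about 62 µM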). Put shortly:
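Antagonist-mode beta-lactamase reporter screen: HEK293H cells with UAS-bla under PPARd control, stimulated by 300 nM L165041 (final) alongside test compound for 17 h at 37 C, then FRET fluorescence after 2 h substrate incubation.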

Assay [13] can be described thus: qHTS assay to identify small molecule agonists of the farnesoid-X-receptor (FXR) signaling pathway - cell viability counter screen (AID 743218). Also: nearly all actives have a fitted effect of over 45% in size. The essentials: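 In GeneBLAzer FXR-UAS-bla HEK 293T cells, compounds act for 16 h at 37 C. Cell viability is then scored in the reporter wells by CellTiter-Glo, 30 min at RT, luminescence.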
Assay [14] can be described thus: qHTS assay to identify small molecule antagonists of the farnesoid-X-receptor (FXR) signaling pathway - cell viability counter screen (AID 743221; active = well fitted cell-killing curve with a large enough effect in the repeat runs, not every such curve was filed as active; also: nearly all actives have a fitted effect of over 50% in size). Put shortly:
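GeneBLAzer FXR-UAS-bla HEK 293T cells, compound plus chenodeoxycholic acid (50 uM final), 16 h at 37 C. CellTiter-Glo added to the same wells after the beta-lactamase read; luminescence read after 30 min at room temperature as viability.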

In assay [15] the target is Vitamin D3 receptor (Homo sapiens) (UniProt P11473). In words: qHTS assay to identify small molecule agonists of the vitamin D receptor (VDR) signaling pathway (AID 743222; calls by dose curve). The essentials: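 Agonist activity measured in VDR-bla reporter cells. Exposure 16 h, 37C, 5% CO2; detection by B/G FRET substrate, 2 h RT.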
For assay [16] the target is unchanged. Description: qHTS assay to identify small molecule antagonists of the vitamin D receptor (VDR) signaling pathway (AID 743223; active = well fitted inhibition curve with a large enough effect in the signal ratio in the repeat runs, not every such curve was filed as active; the % refers to the signal ratio). Put shortly: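 VDR-bla cells were treated with compound plus 3 nM final 1alpha,25-dihydroxyvitamin D3 for 16 h at 37C. Beta-lactamase reporter read by B/G FRET substrate fluorescence after 2 h at room temperature. qHTS format.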
The nature of assay [17]: qHTS assay for small molecule agonists of the antioxidant response element (ARE) signaling pathway (AID 743202; active = well fitted activation curve with a large enough effect in the signal ratio in the repeat runs, not every such curve was filed as active; the % refers to the signal ratio). The essentials:
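Read-out: LiveBLAzer B/G FRET substrate fluorescence after 2 h at room temperature, following 16 h compound treatment at 37 C of HepG2 cells carrying an ARE-driven beta-lactamase reporter.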

Assay [18] is described as follows: qHTS assay to identify small molecule agonists of the peroxisome proliferator-activated receptor delta (PPARd) signaling pathway - cell viability counter screen (AID 743211). Also: nearly all actives have a fitted effect of over 55% in size. The essentials: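 PPARd-bla HEK293H cells (3000/well) were pre-incubated 5 h at 37 C, then exposed to compound for 17 h at 37 C. After 2 h with LiveBLAzer substrate, CellTiter-Glo was added to the same wells; luminescence read after 30 min at room temperature.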

Assay [19] deals with Bile acid receptor (Homo sapiens) (UniProt Q96RI1). Description: qHTS assay to identify small molecule antagonists of the farnesoid-X-receptor (FXR) signaling pathway (AID 743217; active = well fitted inhibition curve with a large enough effect in the signal ratio in the repeat runs, not every such curve was filed as active; the % refers to the signal ratio). Put shortly: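 Beta-lactamase reporter under UAS control in HEK 293T cells; compound exposure 16 h at 37 °C in the presence of chenodeoxycholic acid (50 uM final); signal from B/G FRET substrate after 2 h at room temperature.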

Assay [20] shares this target. In words: qHTS assay to identify small molecule agonists of the farnesoid-X-receptor (FXR) signaling pathway (AID 743220; active = well fitted activation curve with a large enough effect in the signal ratio in the repeat runs, not every such curve was filed as active; the % refers to the signal ratio). Put shortly:
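Beta-lactamase reporter under UAS control in GeneBLAzer FXR HEK 293T cells (5000/well) measured with LiveBLAzer FRET substrate after 2 h at room temperature. Compound exposure lasted 16 h at 37C.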
% is scaled to controls: 0 for no effect and ±100 for the full control effect.

Vitamin D3 receptor (Homo sapiens), sequence (P11473 whole entry, looked up): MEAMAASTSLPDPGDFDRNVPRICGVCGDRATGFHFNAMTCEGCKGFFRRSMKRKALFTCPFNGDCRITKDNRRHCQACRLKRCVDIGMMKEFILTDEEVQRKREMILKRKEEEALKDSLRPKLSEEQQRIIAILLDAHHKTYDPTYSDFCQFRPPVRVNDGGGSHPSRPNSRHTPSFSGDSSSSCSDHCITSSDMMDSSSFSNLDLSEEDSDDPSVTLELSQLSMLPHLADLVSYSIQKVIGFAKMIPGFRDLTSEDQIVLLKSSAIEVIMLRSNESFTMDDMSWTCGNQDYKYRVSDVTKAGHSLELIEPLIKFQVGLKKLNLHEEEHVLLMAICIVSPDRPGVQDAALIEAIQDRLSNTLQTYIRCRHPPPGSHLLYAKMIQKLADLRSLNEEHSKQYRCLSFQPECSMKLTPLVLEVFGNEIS
Aryl hydrocarbon receptor (Homo sapiens), sequence (P35869 whole entry, looked up): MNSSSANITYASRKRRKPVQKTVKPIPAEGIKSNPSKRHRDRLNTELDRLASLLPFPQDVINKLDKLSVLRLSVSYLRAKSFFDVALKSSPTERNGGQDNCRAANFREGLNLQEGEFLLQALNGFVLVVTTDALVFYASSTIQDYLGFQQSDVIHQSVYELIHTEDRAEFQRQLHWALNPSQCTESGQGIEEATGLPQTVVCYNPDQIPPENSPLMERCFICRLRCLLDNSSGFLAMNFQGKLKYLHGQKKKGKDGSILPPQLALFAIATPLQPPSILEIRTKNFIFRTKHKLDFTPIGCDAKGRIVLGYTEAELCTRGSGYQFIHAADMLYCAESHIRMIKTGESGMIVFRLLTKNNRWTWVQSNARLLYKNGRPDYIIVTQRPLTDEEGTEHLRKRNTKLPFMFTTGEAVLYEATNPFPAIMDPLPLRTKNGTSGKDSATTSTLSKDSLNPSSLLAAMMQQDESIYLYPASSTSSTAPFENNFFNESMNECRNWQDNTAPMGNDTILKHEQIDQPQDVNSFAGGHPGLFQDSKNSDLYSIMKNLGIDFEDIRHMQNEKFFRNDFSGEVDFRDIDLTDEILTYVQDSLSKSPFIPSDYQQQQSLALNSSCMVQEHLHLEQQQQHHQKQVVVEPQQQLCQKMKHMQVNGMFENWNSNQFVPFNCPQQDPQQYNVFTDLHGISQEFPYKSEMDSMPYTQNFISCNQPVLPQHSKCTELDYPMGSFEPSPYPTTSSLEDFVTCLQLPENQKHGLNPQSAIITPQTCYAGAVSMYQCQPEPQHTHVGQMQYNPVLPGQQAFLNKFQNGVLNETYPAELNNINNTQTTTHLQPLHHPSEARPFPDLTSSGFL
Peroxisome proliferator-activated receptor gamma (Homo sapiens), sequence (P37231 whole entry, looked up): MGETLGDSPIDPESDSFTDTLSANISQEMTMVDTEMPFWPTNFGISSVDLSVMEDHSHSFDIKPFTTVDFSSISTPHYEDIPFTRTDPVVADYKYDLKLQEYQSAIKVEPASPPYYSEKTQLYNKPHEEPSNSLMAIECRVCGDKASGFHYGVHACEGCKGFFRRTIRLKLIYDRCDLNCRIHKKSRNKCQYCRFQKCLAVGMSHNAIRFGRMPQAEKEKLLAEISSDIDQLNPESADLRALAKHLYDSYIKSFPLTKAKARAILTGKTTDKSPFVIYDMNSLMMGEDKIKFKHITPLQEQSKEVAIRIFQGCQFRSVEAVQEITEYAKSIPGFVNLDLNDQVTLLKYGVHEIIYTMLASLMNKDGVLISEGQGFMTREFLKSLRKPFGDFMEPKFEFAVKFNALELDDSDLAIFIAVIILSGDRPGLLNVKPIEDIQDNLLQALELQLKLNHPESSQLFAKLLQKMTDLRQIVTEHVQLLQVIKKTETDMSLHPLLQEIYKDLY
Bile acid receptor (Homo sapiens), sequence (Q96RI1 whole entry, looked up): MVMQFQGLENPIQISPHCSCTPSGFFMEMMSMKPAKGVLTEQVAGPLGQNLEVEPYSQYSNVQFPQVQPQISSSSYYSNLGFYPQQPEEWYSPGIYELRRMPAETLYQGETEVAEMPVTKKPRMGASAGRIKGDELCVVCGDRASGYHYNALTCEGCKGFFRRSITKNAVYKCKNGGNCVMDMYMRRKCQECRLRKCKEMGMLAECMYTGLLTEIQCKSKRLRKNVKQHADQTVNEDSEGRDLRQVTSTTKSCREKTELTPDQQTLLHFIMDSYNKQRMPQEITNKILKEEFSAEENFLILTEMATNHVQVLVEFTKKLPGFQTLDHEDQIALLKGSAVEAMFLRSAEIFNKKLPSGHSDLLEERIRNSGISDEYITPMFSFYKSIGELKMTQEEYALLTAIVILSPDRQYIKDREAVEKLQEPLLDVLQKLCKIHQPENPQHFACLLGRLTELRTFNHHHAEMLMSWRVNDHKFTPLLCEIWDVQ
Peroxisome proliferator-activated receptor delta (Homo sapiens), sequence (Q03181 whole entry, looked up): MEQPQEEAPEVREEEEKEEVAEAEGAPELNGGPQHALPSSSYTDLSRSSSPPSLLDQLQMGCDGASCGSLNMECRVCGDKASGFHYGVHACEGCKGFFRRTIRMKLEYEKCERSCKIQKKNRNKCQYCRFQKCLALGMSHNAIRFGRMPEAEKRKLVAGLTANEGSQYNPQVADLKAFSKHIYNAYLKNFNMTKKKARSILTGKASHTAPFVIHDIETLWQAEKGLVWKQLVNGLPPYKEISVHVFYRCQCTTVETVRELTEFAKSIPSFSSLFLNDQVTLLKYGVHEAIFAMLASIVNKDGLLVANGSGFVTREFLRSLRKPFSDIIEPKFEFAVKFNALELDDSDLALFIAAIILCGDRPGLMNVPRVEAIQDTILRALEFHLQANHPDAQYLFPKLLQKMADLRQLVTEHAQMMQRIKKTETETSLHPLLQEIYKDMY

As for `CCCCNS(=O)(=O)c1ccc(C)cc1`, the Potency result in [1], in assay [2], in assay [3], in assay [4], in assay [5] and in [6] was “inactive” in each case. Moreover, the Potency entry in assay [7], in assay [8], in assay [9], in assay [10], in assay [11] and in [12] was “inactive” throughout. For the same compound, the Potency entry in assay [13] was “inactive”.
Take `CC(=O)OCC=C(C)C`: the Potency result in assay [1], in [2], in [3], in [4], in [5] and in assay [6] was “inactive” in each case. Also, the Potency result in assay [7], in [8], in assay [9], in assay [10], in [11] and in assay [12] was “inactive” each time. Besides, the Potency result in assay [13], in assay [14], in assay [15] and in assay [16] was “inactive” throughout.
As for `O=[N+]([O-])c1ccc(F)c(Cl)c1`, the Potency result in [1], in [2], in assay [3], in assay [4], in [5] and in assay [6] was “inactive” in each case. Also, the Potency entry in assay [17], in assay [7], in assay [8], in assay [18], in assay [19] and in [13] was “inactive” each time. The Potency result in assay [20], in [14], in assay [15] and in assay [16] was “inactive” in each case.
As to `C=C(C)c1cccc(C(=C)C)c1`, the Potency result in [1], in [2], in assay [3], in [4], in assay [5] and in [6] was “inactive” throughout. The Potency result in assay [17], in assay [7], in assay [8], in [10], in assay [11] and in assay [12] was “inactive” each time. Besides, the Potency entry in assay [19], in assay [13], in [20] and in assay [14] was “inactive” throughout.
As for `CC[N+](CC)(CC)CCOc1ccc(/C=C/c2ccccc2)cc1`, the Potency result in [1], in assay [2], in assay [3], in [4], in assay [5] and in [6] was “inactive” in each case. The Potency entry in assay [7], in assay [8], in [9], in assay [18], in [11] and in assay [13] was “inactive” in each case. Moreover, the Potency result in assay [14] is “inactive”.
Regarding `CN1CCCCC1CCN1c2ccccc2Sc2ccc(S(C)=O)cc21` (stereo not drawn), the Potency result in assay [1], in assay [2], in [3], in assay [4], in assay [5] and in [6] was “inactive” in each case. Further, the Potency entry in [17], in assay [7], in assay [8], in assay [9], in [10] and in assay [12] was “inactive” each time. Further, the Potency result in assay [13] and in assay [14] was “inactive” throughout.
Regarding `O=C(O)O`, the activity change, negative = cytotoxicity in assay [1] is -13.2% [at 8.47 µM]; in assay [6] it was 0.913% [at 5.95 µM]; in assay [14], -10.5% [at 5.95 µM]. Moreover, the activation in assay [2] is -1.17% [at 8.47 µM]; in [4], -5.02% [at 7.08 µM]; in assay [17] it was -11.2% [at 8.36 µM]; in assay [10], -0.685% [at 5.95 µM]. The viability change, negative = cytotoxic in [3] is -24.2% [at 8.47 µM]; in assay [7] it was 6.5% [at 8.36 µM]; in [13] it was 5.67% [at 5.95 µM]. In addition, in assay [5], the ratio activity, negative = inhibition was -1.11% [at 5.95 µM]. Further, the Potency in assay [11] is 2.37 µM (active). Also, the activity change, negative = inhibition in assay [16] was 0.752% [at 6.95 µM].
As to `C=Cc1ccccc1C=C`, the Potency result in assay [1], in assay [2], in assay [3], in assay [4], in [5] and in assay [6] was “inactive” in each case. Besides, the Potency entry in assay [17], in assay [7], in assay [9], in [18], in assay [10] and in [11] was “inactive” throughout. Besides, the Potency result in [12], in assay [13], in [20], in assay [14], in assay [15] and in assay [16] was “inactive” each time.
In the case of `CCCCCc1ccc(Cl)cc1`, the Potency entry in assay [1], in [2], in assay [3], in assay [4], in assay [5] and in assay [6] was “inactive” in each case. Moreover, the Potency entry in [17], in [7], in assay [8], in [9], in assay [18] and in assay [10] was “inactive” each time. Also, the Potency entry in assay [11], in [12], in assay [19], in assay [13], in [20] and in assay [14] was “inactive” throughout. Moreover, the Potency result in assay [15] is “inactive”.
